The text below walks through data of PubChem BioAssay AID504908 (NMMLSC, 2011).

Values joined by “and” are separate entries in the source; they are usually repeats but may differ in a detail not shown here. Identical values can stand only once. Hit rate of the full screen: of about 1,300 compounds, about 25 (2%) were called active. A selection follows. A number with no mark means an inactive call.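 The calls were made as follows: active = inhibition above a set limit, roughly 3 SD of non-fluorescent compound noise (cut at about 38% in these data); inactive = inhibition at or below that limit.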

AP-2 complex subunit beta (Homo sapiens), sequence (P63010 whole entry, looked up, the tested form may be a part, one chain of several): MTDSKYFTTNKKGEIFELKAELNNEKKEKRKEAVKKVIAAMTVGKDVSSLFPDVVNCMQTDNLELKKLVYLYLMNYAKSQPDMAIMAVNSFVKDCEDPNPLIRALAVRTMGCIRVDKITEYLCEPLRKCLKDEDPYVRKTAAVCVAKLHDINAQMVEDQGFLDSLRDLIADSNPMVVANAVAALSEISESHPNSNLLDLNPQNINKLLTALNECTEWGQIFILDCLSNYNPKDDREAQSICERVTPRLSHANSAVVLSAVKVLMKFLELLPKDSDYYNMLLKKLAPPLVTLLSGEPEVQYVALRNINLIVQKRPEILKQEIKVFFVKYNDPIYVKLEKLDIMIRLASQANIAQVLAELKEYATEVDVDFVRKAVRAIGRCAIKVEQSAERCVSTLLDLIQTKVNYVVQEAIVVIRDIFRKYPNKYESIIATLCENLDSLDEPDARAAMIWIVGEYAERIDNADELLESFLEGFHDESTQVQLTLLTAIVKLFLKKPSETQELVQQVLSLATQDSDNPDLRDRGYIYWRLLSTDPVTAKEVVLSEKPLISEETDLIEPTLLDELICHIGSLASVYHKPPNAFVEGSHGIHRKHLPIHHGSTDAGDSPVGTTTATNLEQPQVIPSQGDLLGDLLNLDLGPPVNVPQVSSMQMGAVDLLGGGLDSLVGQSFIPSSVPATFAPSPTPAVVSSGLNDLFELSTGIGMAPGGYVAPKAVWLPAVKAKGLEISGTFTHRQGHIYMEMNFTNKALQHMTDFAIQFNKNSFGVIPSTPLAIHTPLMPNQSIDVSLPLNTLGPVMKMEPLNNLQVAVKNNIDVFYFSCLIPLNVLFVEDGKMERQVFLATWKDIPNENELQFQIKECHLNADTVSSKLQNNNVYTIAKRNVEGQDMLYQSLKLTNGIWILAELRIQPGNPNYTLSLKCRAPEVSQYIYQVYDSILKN

This experiment addresses AP-2 complex subunit beta (Homo sapiens) (UniProt P63010). Put plainly: inhibitors of arrestin peptide binding to AP2, confirmation, biochemical, cherry pick 1, flow cytometry beads (AID 504908).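 Also: loss of bead fluorescence from 50 nM FITC arrestin peptide bound to appendage; 0% = negative control wells and 100% = excess unlabelled arrestin peptide.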 Conditions: GST-AP2 beads, FITC arrestin peptide binding, at 10 µM, hits give high values, GST-fused beta2-adaptin appendage, R879A mutant. (In general: Flow cytometry measures light scatter and fluorescence of single cells or particles in a stream.)
By inhibition is commonly meant the drop in the measured response relative to a control, in per cent. For `Cc1ccc(S(=O)(=O)/N=C(/Nc2ccccn2)c2ccc(Cl)cc2)cc1`, the inhibition is 13.7%. The result for `CC(Oc1ccccc1)C(=O)NN1Cc2ccccc2C1=N` (stereo not drawn) reads -3.2%.

With `Cn1c(=O)c([N+](=O)[O-])c(Oc2ccccc2)c2ccccc21`, the inhibition is 2.7%. On to `CCC(C(=O)OC)n1cnc2c(oc3ccccc32)c1=O` (stereo not drawn), for which the inhibition was -3.46%. The value for `CN(C)c1ccc(NC(=O)c2ccncc2)c2ccccc12` was -3.42%; that for `COc1ccc(/C=C2\SC(=S)N(CCC(=O)Nc3ccccn3)C2=O)cc1OC` was 17.1%; that for `CCC(=O)Nc1nc2ccccc2n1Cc1ccccc1C` was -4.23%. The value for `O=C(NCC1(N2CCCCC2)CCCCC1)c1cccc(S(=O)(=O)Nc2ccccc2Cl)c1` was -1.26%; that for `COC(=O)C1CC2=C(CC(C)(C)CC2=O)N(c2ccccc2)C1=O` (stereo not drawn) was -13.1%. The result for `CN1C(=O)/C(=C/c2ccco2)SC1=Nc1cccc(C(=O)O)c1` reads 9.02%. For `Cc1cc(C(=O)Nc2ccc(C)c(S(=O)(=O)N3CCOCC3)c2)c2ccccc2n1`, the inhibition is 7.91%. The result for `COc1cccc(-n2c(SCC(=O)c3c[nH]c4ccccc34)nc3ccccc3c2=O)c1` reads 11.3%; that for `Cc1cc(C)cc(Oc2nc3c(C)cccn3c(=O)c2/C=C(\C#N)C(=O)NC2CCS(=O)(=O)C2)c1` (stereo not drawn), 7.24%; that for `Cc1ccc(C2(C)NC(=O)N(CC(=O)Nc3ccccc3C(=O)N3CCCCC3)C2=O)cc1` (stereo not drawn), 0.91%. The result for `Cc1cc(C(=O)OCC(=O)c2c(N)n(C)c(=O)n(C)c2=O)c(C)o1` reads -0.6% and 1.98%; that for `NS(=O)(=O)c1ccc2nc(NC(=O)C3=COCCO3)sc2c1`, 3.87%; that for `C/C(=N\Nc1ccc([N+](=O)[O-])cc1)c1ccc(-n2nncc2C(C)(C)C)cc1`, -0.82%. The value for `COc1cc2c(cc1OC)CN(C(=O)c1cc(=O)c3ccccc3o1)CC2` was -9.22%; that for `Cc1ccc(OCCCCc2c(C)n[nH]c2C)cc1` was 4.8%. For `COCCNC(=O)Nc1ccc2nc(-c3ccco3)c(-c3ccco3)nc2c1`, the inhibition was 34%. The value for `Cc1ccc(OCCCC(=O)Nc2ccc3c(c2)OCCO3)cc1` was -5.58%; that for `Cc1ccc(Cl)cc1-c1ccc(/C=N/n2cnnc2)o1` was -9.15%. As to `CC(C)(C)c1ccc(C(=O)NCCn2c(N)c(C#N)c3nc4ccccc4nc32)cc1`, the inhibition was 6.81%. Regarding `Cn1c(=O)c2c(nc(N/N=C/c3cccs3)n2Cc2ccc(Br)cc2)n(C)c1=O`, the inhibition is 1.14%.

For the compound `CC(CN1CCCCC1)OC(=O)c1ccccc1Cl` (stereo not drawn), the inhibition was 7.67%.

With `CCOc1ccc(-c2nnc(-c3ccco3)o2)cc1`, the inhibition is 11.9%. The result for `O=c1[nH]c2ccccc2n2c(-c3ccccc3)nnc12` reads 20.4%. The result for `O=C(c1ccc(S(=O)(=O)NCc2ccco2)cc1)N1CCN(c2ccccc2)CC1` reads 1.61%.
